Rows were chosen to be rich in hits. Some 11% of all compounds tested hit in one or more screens of this group.
JMJD2A Tudor = JMJD2A Tudor domain (human) inhibition | hit rate 4.4% among 390,000 | AlphaScreen JMJD2A-Tudor / H3K4me3 peptide binding | Potency, µM (top dose mostly 114 µM), inactives show top-dose activity change, negative = inhibition, most hits filed as inhibitors; also: % is scaled to controls: 0 for no effect and ±100 for the full control effect; nearly all actives have a fitted effect of over 50% in size
HP1b binding inh = blocks HP1-beta chromodomain binding to methylated histone tails; P83916; AlphaScreen HP1-beta / biotin-H3K9me3 peptide binding; Potency, µM (titrated, usually from 114 µM), for inactives: at the top dose activity change, negative = inhibition, usual class: inhibitors; hit rate 0.56% among 390,000; also: nearly all actives have a fitted effect of over 70% in size
Target sequence (P83916 whole entry, looked up): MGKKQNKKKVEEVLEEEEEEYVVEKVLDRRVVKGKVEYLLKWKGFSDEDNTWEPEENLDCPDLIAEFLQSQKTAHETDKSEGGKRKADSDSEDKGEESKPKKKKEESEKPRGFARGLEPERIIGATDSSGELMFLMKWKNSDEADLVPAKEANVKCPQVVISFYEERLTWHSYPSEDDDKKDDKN
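AlphaScreen: HP1-beta (50 nM) preformed 30 min with biotin-H3(1-18)K9me3 peptide (50 nM) in PBS pH 7.4, 0.01% Tween-20. Compound added for 30 min at RT, then streptavidin donor/nickel chelate acceptor beads (10 ug/mL) for 30 min.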
G9a inh = inhibitors of human histone lysine methyltransferase G9a. Q96KQ7. G9a H3K9 monomethylation, AlphaScreen, 2 h. Potency, µM (highest dose often 102 µM), for the others: at the highest dose activity, negative = inhibition, hits mostly inhibitors. hit rate 8.8% among 350,000; also: % is scaled to controls: 0 for no effect and ±100 for the full control effect; nearly all actives have a fitted effect of over 75% in size
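Compounds were preincubated with 20 nM G9a for 15 min, after which biotinylated H3K9 peptide (500 nM) and SAM (20 uM) started a 2 h room-temperature reaction. Monomethylated product was quantified by antibody-based AlphaScreen chemiluminescence.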
PLK1 PBD inh = blocks phosphopeptide binding to human PLK1 polo-box domain; hit rate 2.8% among 360,000; Plk1 PBD binding of FITC phosphopeptide, fluorescence polarization; Potency, µM, without a hit: max response, negative = inhibition, most hits filed as inhibitors; P53350; also: series mostly up to about 57 µM; % is scaled to controls: 0 for no effect and ±100 for the full control effect; nearly all actives have a fitted effect of over 65% in size
VDR inhibitor = blocks the human vitamin D receptor | AID 504847 | hit rate 0.93% among 400,000 | VDR-SRC2-3 peptide fluorescence polarization, 2 h | Potency, µM, for the others: max response, negative = inhibition, hits mostly inhibitors; also: % is scaled to controls: 0 for no effect and ±100 for the full control effect
Target sequence (P11473 whole entry, looked up): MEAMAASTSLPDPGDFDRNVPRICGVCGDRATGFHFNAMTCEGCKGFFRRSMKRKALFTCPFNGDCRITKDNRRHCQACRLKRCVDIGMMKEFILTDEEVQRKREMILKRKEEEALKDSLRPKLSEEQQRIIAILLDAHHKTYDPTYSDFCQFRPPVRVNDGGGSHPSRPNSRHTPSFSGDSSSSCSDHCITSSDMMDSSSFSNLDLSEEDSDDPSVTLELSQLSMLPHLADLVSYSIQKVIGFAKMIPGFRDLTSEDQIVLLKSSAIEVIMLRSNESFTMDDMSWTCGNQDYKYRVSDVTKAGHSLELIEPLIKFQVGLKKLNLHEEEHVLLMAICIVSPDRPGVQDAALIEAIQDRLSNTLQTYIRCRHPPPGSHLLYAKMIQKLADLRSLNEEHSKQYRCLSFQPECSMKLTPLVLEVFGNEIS
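Reagent solutions, kept cold and dark, are dispensed first; compounds are then pinned in at 23 nl, plates briefly spun, and incubated 2 h at ambient temperature. Inhibition of VDR–SRC2-3 peptide binding is read by fluorescence polarization.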
BAZ2B block = BAZ2B (human) inhibition | Q9UIF8 | AlphaScreen BAZ2B-H3K14Ac peptide displacement | Potency, µM (top dose mostly 114 µM), for the others: at the top dose activity change, negative = inhibition, hits mostly inhibitors | hit rate 4.4% among 360,000 | AID 504333; also: % is scaled to controls: 0 for no effect and ±100 for the full control effect; nearly all actives have a fitted effect of over 60% in size
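Multi-concentration screen (max 110 uM) measuring displacement of acetylated histone H3 peptide from BAZ2B by AlphaScreen, using 50 nM protein, 50 nM peptide and 10 ug/mL streptavidin donor plus Ni-chelate acceptor beads.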
* = called active by the depositor; ? = inconclusive; . = no result given; [ ] = remark or other dose. Calls follow the shape of the dose curve; as a rule, active = well fitted curve in the direction sought with a large enough effect; inconclusive = small, poorly fitted or top-dose-only effect, or another doubt; inactive = no such curve, though single readings can be large; an effect the other way counts as inactive or inconclusive. Potency is read from the fitted curve at half-maximal effect.

SMILES	JMJD2A Tudor	HP1b binding inh	G9a inh	PLK1 PBD inh	VDR inhibitor	BAZ2B block
O=C(Nc1ccc(F)cc1)N1CCN(c2ccccc2F)CC1	-1%	37%	13%[59 µM]	.	-6%	7%
COc1ccc(-c2csc(Nc3ncccc3C)n2)cc1	?	-2%	18µM*	-5%	7%	-9%
Cc1cc(C)c(OCCCCN2CCC(C)CC2)c(Br)c1	5µM*	?	-47%	-5%	7%	?
O=C(CCN1CCC(c2ccccc2)C1)c1ccccc1 (stereo not given)	-24%	31%	.	?	-12%	?
CCN1CCN(S(=O)(=O)Cc2ccccc2)CC1	-8%	12%	14%[12.7 µM]	-5%	45%	-4%
O=C(CCC1CCCN(C(=O)c2ccc3c(c2)OCO3)C1)NCc1ccc(F)c(F)c1 (stereo not given)	12%	31%	-5%[0.501 µM]	-2%	-4%	9%
O=C(Nc1cc([N+](=O)[O-])ccc1O)c1cccc(C(=O)Nc2cc([N+](=O)[O-])ccc2O)c1	?	-24%	-12%[59 µM]	-19%	-11%	50µM*
CCOc1ccc(NC(=O)c2ccc(NC(=O)c3cn4c5c(c(N6CCN(C)CC6)c(F)cc5c3=O)OCC4C)cc2)cc1 (stereo not given)	-11%	7%	50µM*	12%	-17%	-32%
COc1ccc(C2C(C(=O)c3ccco3)=C(O)C(=O)N2c2nnc(C)s2)cc1 (stereo not given)	-13%	15%	.	-12%	-9%	50µM*
COc1ccc(OC)c(NC(=O)Cc2coc3ccc(C(C)C)cc23)c1	?	22%	-36%[59 µM]	.	8%	-17%
COc1ccc(C(=O)/C=C/c2ccccc2)c(O)c1	?	?	?	-22%	?	45µM*
Oc1c(Br)cc(Br)cc1/C=N/n1c(-c2ccccc2)n[nH]c1=S	40µM*	?	10%[0.501 µM]	?	?	?
Cc1ccc(-n2ncc3c(NCCCn4ccnc4)ncnc32)cc1	-26%	-4%	0%[59 µM]	.	-12%	?
O=C(Nc1nnc(-c2ccc(Br)cc2)o1)c1cccc(N2C(=O)CCC2=O)c1	-21%	34%	-33%	-4%	-14%	71µM*
O=C(NC(=S)N(Cc1ccccc1)c1ccccn1)C1CCCCC1	-6%	28%	28µM*	?	?	-5%
Fc1ccc(NC(=S)Nc2ccc3nccnc3c2)cc1	-16%	35%	40µM*	-10%	?	-17%
Cc1cccc(CNC(=O)C2CCC(=O)N(C3CCCCCC3)C2)c1 (stereo not given)	6%	33%	.	0%	1%	0%
CCC(C)[C@H](NC(=O)NCCC1=CCCCC1)C(=O)O (stereo not given in full)	-9%[11.4 µM]	20%	-10%[12.7 µM]	24µM*	?	-1%
O=C(O)c1cccc(NC(=S)NC(=O)c2ccncc2)c1	?	-19%	45µM*	-5%	30%	.
CCCCn1c(NC(=S)Nc2ccccc2)nc2ccccc21	40µM*	?	1%[59 µM]	-16%	0%	7.9µM*
Cc1ccc(NS(=O)(=O)c2cccc(C(=O)NNC(=O)c3cccn3C)c2)c(C)c1	?	-6%	.	-9%	22%	45µM*
CCN(CC)c1ccc(NC(=O)COCc2cc(-c3ccc4c(c3)OCO4)on2)c(C)c1	20µM*	?	4.5µM*	.	-3%	22µM*
COc1ccccc1NC(=O)c1sc2nc3n(c(=O)c2c1C)N=C(c1cccc(Br)c1)CS3	-7%	23%	11%[59 µM]	.	5%	-1%
COc1ccc(C(=O)N/C(=C\c2cn(S(=O)(=O)N(C)C)c3ccccc23)C(=O)NCCCn2ccnc2)cc1	?	22%	1%	-6%	26%	32µM*
c1ccc(Nc2ccccn2)cc1	22µM*	?	6%[59 µM]	24µM*	?	1%
SMILES	JMJD2A Tudor	HP1b binding inh	G9a inh	PLK1 PBD inh	VDR inhibitor	BAZ2B block
CCOC(=O)CSC1=C(C#N)C(c2ccc(Cl)cc2)CC(=O)N1 (stereo not given)	-17%	26%	79µM*	-24%	-14%	2%
O=C(/C=C/c1ccccc1)c1cccs1	.	.	.	.	11µM*	.
COc1ccc(Br)cc1CNC(=O)c1cnc2sc(N3CCC(C)CC3)nn2c1=O	-12%	8%	9%[59 µM]	.	8%	5%
Cc1cc(NC(=O)CCCn2cnc([N+](=O)[O-])n2)no1	-20%[11.4 µM]	6%	2%	12µM*	?	-6%
Cc1ccc(-n2c3c(cc(-c4nc(-c5ccc(Cl)cc5)cs4)c2=O)C(=O)CC(C)(C)C3)cc1C	15%	47%	16µM*	.	-8%	-1%
CCC(CO)NCC(O)COCc1ccc2c(c1)OCO2 (stereo not given)	50µM*	-9%	?	3%	15%	79µM*
CC(C)c1ccc(/C=N/n2c(COc3ccccc3)n[nH]c2=S)cc1	35µM*	40µM*	50µM*	24µM*	-14%	?
Cc1ccc(/C=C2\SC(=O)N(CCNC(=O)C3CSC4(C)CCC(=O)N34)C2=O)cc1 (stereo not given)	-18%	13%	35µM*	-5%	-22%	-24%
COc1ccccc1NC(=O)CC(NC1CCCCC1)C(=O)O (stereo not given)	-3%	11%	50µM*	2%	0%	-23%
O=C(NCCCc1ccccc1)C1CC(=O)N(c2ccc3c(c2)OCCO3)C1 (stereo not given)	-10%	28%	-2%[59 µM]	1%	0%	-1%
C[C@@H]1CN([C@@H](C)CO)C(=O)c2cc(C#CCN(C)C)cnc2O[C@H]1CN(C)Cc1ccc2c(c1)OCO2	.	.	.	-7%	.	.
COc1cccc(COCC(O)CN2CCC(C(N)=O)CC2)c1 (stereo not given)	-2%[57.1 µM]	16%	0%	-7%	-11%	-15%
COc1ccc(NC(=O)CSc2nnc(Cc3cccn3C)n2-c2ccc(C)cc2)cc1OC	?	?	?	-6%	-3%	?
Cc1cccc(NC(=O)C(C)OC(=O)CNC(=O)C2CCCCC2)c1 (stereo not given)	.	.	.	-11%	.	.
O=C1NC(Cc2ccc(O)cc2)c2nc3ccc(F)cc3c(=O)n2-c2ncccc21 (stereo not given)	.	.	.	3%	.	.
CC(C)c1nn2c(=O)cc(COc3cccc(NC(=O)c4ccco4)c3)nc2s1	-24%	-6%	14%	24µM*	-32%	-1%
CCN(CC)CCNC(=O)c1cc2cc3ccc(OC)cc3nc2o1	-8%	27%	7%	-14%	5%	-1%
COc1ccc(C2NC(c3ccc(OC)cc3)C(C)C(=O)C2C)cc1 (stereo not given)	16%	25%	29%	-3%	-6%	6%
O=C(/C=C/c1ccc(Cl)cc1Cl)N1CCN(c2ccc([N+](=O)[O-])c(N3CCOCC3)c2)CC1	-34%	1%	?	-3%	4%	?
CN1CCN(S(=O)(=O)c2ccc(Cl)s2)CC1	-10%	-13%	?	2%	9%	-34%
CCOC(=O)N1CCC(N2C(=O)c3ccc(C(=O)NCCOC)cc3C2=O)CC1	12%	49%	13%	3%	18%	0%
COc1ccc(S(=O)(=O)N/N=C(/C)c2ccc(C)o2)cc1	-18%	12%	.	-19%	9%	.

Assay outcomes as filed in PubChem.
